Laboratory results from PubChem BioAssay (Tox21).
Inconclusive results are not listed. Entries that show only a call come without a potency. Activity calls are given as the source filed them. Unless noted, the call rests on the fitted dose curve; in most records, active means well fitted curve in the direction sought with a large enough effect in the repeat runs; inconclusive means weak or mixed curves; inactive means no such curve, though single readings can be large; an effect the other way counts as inactive or inconclusive.

Key:
[1] = molecular target: Estrogen receptor (Homo sapiens) (UniProt P03372); test: qHTS assay to identify small molecule antagonists of the estrogen receptor alpha (ER-alpha) signaling pathway using the BG1 cell line in the presence of 0.1 nM 17-beta-estradiol (AID 1259244); further: nearly all actives have a fitted effect of over 50% in size
Outline: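 VM7Luc4E2 cells (endogenous full-length ER-alpha, 4×ERE-luciferase), kept 5 days in phenol red-free, charcoal-stripped FBS medium; 4,000 cells/well. Compounds added with 0.1 nM (final) 17beta-estradiol, 22 hr at 37C; luminescence read with ONE-Glo after 30 min.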

[2] = qHTS assay to identify small molecule HDAC inhibitors - cell viability counter screen (AID 1259365); further: series mostly up to about 92 µM; nearly all actives have a fitted effect of over 50% in size
Outline: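 CellTiter-Glo luminescence (30 min, room temperature) reported viability after a 2 h compound exposure at 37 C. Cells: wild-type HCT-116, 1,500 per well, seeded the night before.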

[3] = qHTS assay to identify small molecule agonists of the sonic hedgehog signaling (Shh) pathway - cell viability counter screen (AID 1259366); further: nearly all actives have a fitted effect of over 50% in size; further: potency means the concentration at half of the fitted maximal effect
Outline: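 Cytotoxicity counter screen: CellTiter-Fluor reagent added after 23 h compound exposure, then 1 h at 37C and fluorescence read. Cells were 3T3 Gli1-Luc, seeded 2,000 per well and dosed 4 h post-plating.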

[4] = qHTS assay to identify small molecule agonists of the sonic hedgehog signaling (Shh) pathway (AID 1259368; calls by dose curve;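 further: NIH/3T3-derived 3T3Gli1-Luc cells carrying a stable Gli1-driven firefly luciferase reporter; series mostly up to about 92 µM; nearly all actives have a fitted effect of over 15% in size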)
Outline: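 NIH/3T3-derived 3T3Gli1-Luc cells with stably integrated Gli1-driven firefly luciferase, 2,000 cells/well, compounds added after 4 hr. Incubated 24 hr at 37C, 5% CO2; luminescence read after 30 min with luciferase reagent at room temperature.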

[5] = qHTS assay to identify small molecule antagonists of the sonic hedgehog signaling (Shh) pathway (AID 1259369; calls by dose curve; further: nearly all actives have a fitted effect of over 45% in size; further: potency means the concentration at half of the fitted maximal effect)
Outline: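 NIH/3T3-derived Gli1-Luc reporter cells plated 4 h, dosed with compound, then stimulated with conditioned medium for 24 h at 37 C. Firefly luciferase luminescence read after 30 min with detection reagent at room temperature.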

[6] = molecular target: Estrogen receptor beta (Homo sapiens) (UniProt Q92731); test: qHTS assay to identify small molecule agonists of the estrogen receptor beta (ER-beta) signaling pathway (AID 1259377; active means well fitted activation curve with a large enough effect in the signal ratio in the repeat runs, not every such curve was filed as active; the % refers to the signal ratio)
Outline: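 Ratiometric beta-lactamase FRET read-out came after 2 h substrate loading at room temperature. It followed 16 h compound treatment at 37C of GripTite HEK293T cells carrying a UAS-bla reporter, plated in 2% charcoal-stripped FBS medium.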

[7] = qHTS assay to identify small molecule HDAC inhibitors (AID 1259364); further: top concentration of the series differs between compounds; nearly all actives have a fitted effect of over 45% in size
Outline: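 Wild-type HCT-116 cells, plated overnight at 37 C, exposed to compounds 2 hr at 37 C; luminogenic HDAC-Glo substrate then added 30 min at room temperature. Luminescence reports relative endogenous class I/II HDAC activity.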

[8] = qHTS assay to identify small molecule antagonists of the sonic hedgehog signaling (Shh) pathway - cell viability counter screen (AID 1259367); further: nearly all actives have a fitted effect of over 55% in size; further: potency means the concentration at half of the fitted maximal effect
Outline: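 NIH/3T3-derived Gli1-Luc reporter cells (2,000 per well) rested 4 hr at 37 C, then received DMSO compounds plus conditioned medium. After 23 hr of treatment, CellTiter-Fluor was added for 1 hr at 37C and fluorescence read.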

[9] = qHTS assay to identify small molecule phospholipidosis (PLD) inducers (AID 1259344; active means well fitted curve in the direction sought with a large enough effect; an effect the other way counts as inactive or inconclusive)
Outline: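 HepG2 cells on collagen I, attached 4 h at 37 C, were co-treated with compound and LipidTOX Red dye for 24 h at 37 C, then fixed with paraformaldehyde plus Hoechst 33342 and imaged by high-content microscopy for phospholipid accumulation.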

Chain of Estrogen receptor beta (Homo sapiens) (Q92731 whole entry, looked up): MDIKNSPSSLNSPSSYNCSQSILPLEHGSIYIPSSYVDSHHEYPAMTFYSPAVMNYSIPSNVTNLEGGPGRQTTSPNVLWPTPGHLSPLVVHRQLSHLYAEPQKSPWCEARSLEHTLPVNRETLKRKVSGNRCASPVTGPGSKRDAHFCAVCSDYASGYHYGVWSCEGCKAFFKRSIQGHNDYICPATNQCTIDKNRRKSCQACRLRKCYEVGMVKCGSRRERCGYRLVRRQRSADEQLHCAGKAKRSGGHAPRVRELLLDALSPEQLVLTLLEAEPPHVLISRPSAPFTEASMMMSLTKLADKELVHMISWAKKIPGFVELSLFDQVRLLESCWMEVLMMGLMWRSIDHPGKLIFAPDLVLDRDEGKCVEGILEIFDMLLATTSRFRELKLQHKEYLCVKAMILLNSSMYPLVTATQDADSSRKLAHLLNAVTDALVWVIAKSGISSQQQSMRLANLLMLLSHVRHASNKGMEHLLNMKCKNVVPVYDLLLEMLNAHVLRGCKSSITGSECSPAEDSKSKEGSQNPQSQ
Chain of Estrogen receptor (Homo sapiens) (P03372 whole entry, looked up): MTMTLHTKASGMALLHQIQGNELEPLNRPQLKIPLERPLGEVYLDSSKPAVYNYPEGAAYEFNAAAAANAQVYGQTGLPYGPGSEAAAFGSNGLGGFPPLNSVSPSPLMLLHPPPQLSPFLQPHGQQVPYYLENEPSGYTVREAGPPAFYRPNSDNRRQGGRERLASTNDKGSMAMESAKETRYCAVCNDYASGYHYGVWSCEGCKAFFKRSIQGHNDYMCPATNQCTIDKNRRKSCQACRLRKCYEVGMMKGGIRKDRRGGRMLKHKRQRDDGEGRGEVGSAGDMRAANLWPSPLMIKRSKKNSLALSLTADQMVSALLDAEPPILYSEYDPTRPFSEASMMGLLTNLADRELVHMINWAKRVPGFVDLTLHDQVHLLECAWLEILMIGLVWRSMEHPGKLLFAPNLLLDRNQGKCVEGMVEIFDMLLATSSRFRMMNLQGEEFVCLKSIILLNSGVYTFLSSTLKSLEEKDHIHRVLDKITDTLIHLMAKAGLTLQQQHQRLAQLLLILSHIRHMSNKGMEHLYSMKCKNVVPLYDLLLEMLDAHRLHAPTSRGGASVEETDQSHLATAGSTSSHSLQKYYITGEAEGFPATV

Structure (SMILES)	Potency [1]	Potency [2]	Potency [3]	Potency [4]	Potency [5]	Potency [6]	Potency [7]	Potency [8]	Potency [9]
CCCCCCOc1ccc(O)cc1	inactive	inactive	inactive	inactive	inactive	inactive	–	–	–
C=CC(C)C#N (stereo not drawn)	–	inactive	inactive	inactive	inactive	–	inactive	inactive	–
Clc1ccc(C(c2ccccc2Cl)C(Cl)Cl)cc1 (stereo not drawn)	–	inactive	inactive	inactive	inactive	inactive	inactive	inactive	–
CN1[C@@H]2CC[C@H]1CC(OC(=O)C(CO)c1ccccc1)C2 (stereo partly drawn)	–	inactive	inactive	–	–	–	inactive	inactive	inactive
CNCC[C@H](Oc1cccc2ccccc12)c1cccs1	–	inactive	26.6 µM (active)	inactive	2.37 µM (active)	–	inactive	33.5 µM (active)	–
CCOC(=O)CN	–	inactive	inactive	inactive	inactive	–	inactive	inactive	–
Nc1ncnc2c1ncn2[C@@H]1O[C@H](COP(=O)(O)O)[C@@H](O)[C@H]1O	–	–	inactive	inactive	inactive	inactive	inactive	inactive	inactive
